From PubChem BioAssay
TrxR1 substrate: rat thioredoxin reductase 1 substrate activity; O89049; purified TrxR1 substrate turnover, NADPH consumption readout; Potency, µM (titrated, usually from 114 µM), for inactives: at the top dose activity change, negative = substrate turnover; actives 0.01% (n = 390,000); note: nearly all actives have a fitted effect of over 50% in size
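Rat TrxR1, dispensed at 90 nM, was prereduced with 400 uM NADPH (final) for 5 min at ~22 deg C, then incubated with compound 15 min before 400 uM selenite. A first-read NADPH fluorescence drop versus no-compound background flagged substrates.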
PLK1 PBD inh: inhibitors of human PLK1 polo-box domain binding. P53350. Plk1 PBD binding of FITC phosphopeptide, fluorescence polarization. Potency, µM, inactives show max response, negative = inhibition, actives largely listed as inhibitors. actives 2.8% (n = 360,000). AID 720504; note: series mostly up to about 57 µM; nearly all actives have a fitted effect of over 65% in size
IDH1 R132H inh: human IDH1 R132H inhibition | AID 602179 | IDH1-R132H enzyme, NADPH consumption, diaphorase/resazurin fluorescence | actives 0.093% (n = 390,000) | Potency, µM (series often up to 76.6 µM), inactives show top-dose activity change, negative = inhibition, usual class: inhibitors; note: nearly all actives have a fitted effect of over 65% in size
Target sequence (O75874 whole entry R132H, stated change not applied): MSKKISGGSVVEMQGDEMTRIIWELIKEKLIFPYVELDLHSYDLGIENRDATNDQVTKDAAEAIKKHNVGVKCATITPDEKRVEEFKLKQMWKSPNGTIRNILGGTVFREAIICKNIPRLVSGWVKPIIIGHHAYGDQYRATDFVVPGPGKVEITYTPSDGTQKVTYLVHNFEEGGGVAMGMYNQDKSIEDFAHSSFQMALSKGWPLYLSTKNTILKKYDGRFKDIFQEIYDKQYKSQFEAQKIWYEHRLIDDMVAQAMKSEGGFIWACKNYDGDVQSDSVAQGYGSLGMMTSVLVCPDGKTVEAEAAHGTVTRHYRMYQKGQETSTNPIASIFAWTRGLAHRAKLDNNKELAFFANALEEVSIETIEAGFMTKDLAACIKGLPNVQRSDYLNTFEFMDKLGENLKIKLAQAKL
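IDH1-R132H (0.5 ug/mL) preincubated 30 min with compound, then NADPH (0.016 mM) and alpha-KG (2 mM) added; 80 min at RT, pH 7.5. Remaining NADPH coupled via diaphorase/resazurin to fluorescence (540/590 nm); concentration-response curves normalized to no-enzyme control.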
rTrxR1 inhibitor: rat TrxR1 inhibition. O89049. recombinant rTrxR1, NADPH fluorescence consumption, selenite substrate. Potency, µM (top dose mostly 114 µM), for inactives: top-dose activity change, negative = inhibition, actives largely listed as inhibitors. actives 1% (n = 390,000); note: nearly all actives have a fitted effect of over 65% in size
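Rat TrxR1 (90 nM in the dispensed reagent) was pre-reduced with 400 uM NADPH for 5 min at room temperature, then incubated with compound for 15 min. After 400 uM selenite was added, NADPH fluorescence (Ex 340/Em 450 nm) was followed for 8 min.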
VDR inh: inhibitors of human vitamin D receptor; P11473; VDR-SRC2-3 peptide fluorescence polarization, 2 h; Potency, µM, for the others: max response, negative = inhibition, usual class: inhibitors; actives 0.93% (n = 400,000); AID 504847
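VDR–SRC2-3 interaction, FP format. Cmpds 23 nl via pintool, brief spin, 2 h ambient incubation.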
Sfp inh: Sfp phosphopantetheinyl transferase inhibition; Q9F4F7; Biochemical Sfp PPTase activity, qHTS; Potency, µM, without a hit: largest response in the series, negative = inhibition, most hits filed as inhibitors; actives 3.5% (n = 310,000);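 note: the enzyme is Sfp with the accession as filed and its product quenches rhodamine fluorescence; 0% = enzyme reaction without inhibitor and -100% = no enzyme wells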
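Step 1, compound plus 15 nM Sfp-PPTase, 15 min, room temperature. Step 2, add rhodamine-CoA (5 uM) and BHQ-2-YbbR (12.5 uM). Step 3, read 525/598 nm fluorescence at 0 and 30 min.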
* = called active by the depositor; ? = inconclusive; . = no result given; [ ] = remark or other dose. Most compounds without a hit are left out; they make up all but 5.2% or so of the library. Calls come from the whole dose curve; as a rule, active = well fitted curve in the direction sought with a large enough effect; inconclusive = small, poorly fitted or top-dose-only effect, or another doubt; inactive = no such curve, though single readings can be large; an effect the other way counts as inactive or inconclusive. Unless noted, % is set by controls: 0 for no effect and ±100 for the full control effect; potency is the fitted concentration of half-maximal effect.

SMILES	TrxR1 substrate	PLK1 PBD inh	IDH1 R132H inh	rTrxR1 inhibitor	VDR inh	Sfp inh
O=C(COc1ccccc1)Nc1cc(Cl)ccc1Cl	-5%	-15%	3%	2%	1%	17%
CSc1ccc(C2C(C#N)=C(N)N(c3ccccc3)C3=C2C(=O)CCC3)cc1 (stereo not drawn)	6%[57.1 µM]	0%	-2%	6%[57.1 µM]	1%	-24%
COc1ccc(C(=O)NC(=S)Nc2ccc(S(N)(=O)=O)cc2)cc1	7%[11.4 µM]	-6%	9%	25%[11.4 µM]	4%	?
CN(C)CCN(C(=O)c1cccc2ccccc12)c1nc2cc3c(cc2s1)OCO3	-5%	-11%	-19%	-3%	-2%	79µM*
Cc1ccc(C(=O)N/C(=C\c2cn(S(=O)(=O)N(C)C)c3ccccc23)C(=O)NCCCn2ccnc2)cc1	-14%[57.1 µM]	30µM*	4%	5%[57.1 µM]	-19%	5%
COc1ccc(CNC(=O)[C@H]2C[C@@H]2[C@H](NP(=O)(c2ccccc2)c2ccccc2)c2ccccc2)cc1OC	.	.	.	.	.	8%
CC(=O)N1CCc2c(sc(NC(=O)CS(=O)(=O)c3ccc(F)cc3)c2C(N)=O)C1	-11%	?	2%	?	?	.
O=C1[C@H]2[C@H]3[C@H](O)[C@H](O)C/C(=N/OCc4ccccc4)[C@@H]3CC[C@@H]2C(=O)N1Cc1ccc2c(c1)OCO2	.	.	.	.	.	11%
C#CCOc1ccc(/C=C2/C(=O)N(c3ccc(S(N)(=O)=O)cc3)N=C2C)cc1OC	.	1.2µM*	-8%	.	.	.
COc1ccc(C(C[N+](=O)[O-])c2c(-c3ccccc3)cc3ccccn23)cc1 (stereo not drawn)	1%[57.1 µM]	-16%	-11%	?	-30%	11%
COc1ccc(-c2cc(C(F)(F)F)nc(N)n2)cc1	8%	-9%	-3%	12%	-8%	19%
O=c1c(-c2ccc(Cl)cc2)coc2c(CN3CCOCC3)c(O)ccc12	30%[57.1 µM]	19µM*	5%	-6%[57.1 µM]	-3%	-2%
Cc1ccc(OCCOCCNC(C)C)c(Br)c1	1%	-3%	6%	-8%	1%	-22%
Cc1ccc(C)c(N(C)C(=O)c2cc3c(s2)-c2ccccc2OC3)c1	-2%	.	-1%	5%	-4%	.
NC(=O)c1cc(Cc2ccccc2)sc1NC(=O)c1ccco1	5%	17µM*	2%	-3%	?	-70%
Cc1oc(-c2ccc(Cl)cc2)cc1-c1nn2c(-c3ccco3)nnc2s1	.	.	.	.	.	-24%
Cc1cccc(OCCC(=O)NO)c1	4%	.	.	11%	.	.
CSc1nc2c(c(=O)[nH]c(=O)n2C)n1Cc1ccc(Cl)cc1	6%[57.1 µM]	6µM*	5%	-12%[57.1 µM]	89µM*	20µM*
Cc1ccc(C(=O)Nc2cccnc2)cc1C	.	-3%	4%	.	.	.
COc1ccc(NC(=O)CCCN2C(=O)/C(=C\c3ccco3)SC2=S)cc1	-10%	-8%	6%	-20%	4%	?
COCCNC(=S)NN=C1CCCCC1	-2%[57.1 µM]	-15%	4%	12%[57.1 µM]	-5%	40µM*
CCCCCCCCn1c2c(c(=N)c3ccccc31)CCC2	6%[57.1 µM]	-5%	-3%	16%[57.1 µM]	-14%	13%
O=C(Nc1nc(-c2ccccn2)cs1)c1ccc(-c2ccccc2F)o1	3%	-10%	1%	?	-10%	.
NC(=O)CSc1nnc(-c2cccc(S(=O)(=O)N3CCCCC3)c2)o1	-1%	-10%	-1%	3%	10%	26%
COC(=O)c1cccc(Cn2c(Cl)c(/C=N/NC(=O)c3ccco3)sc2=O)c1	-16%	-28%	-2%	40µM*	12%	6%
SMILES	TrxR1 substrate	PLK1 PBD inh	IDH1 R132H inh	rTrxR1 inhibitor	VDR inh	Sfp inh
N#CC(C#N)=Cc1ccc(NC(=O)c2ccc(Br)cc2)cc1	4%	-19%	13%	13µM*	?	?
Cc1ccc(-n2nnnc2C(Cl)c2nnnn2-c2ccc(C)cc2)cc1	0%	?	9%	-2%	25µM*	?
Cn1c(SCC(=O)NNC(=O)Cc2ccccc2)nc2ccccc2c1=O	-2%	3.4µM*	9%	10%	?	-18%
C[n+]1cccc(/C=N/Nc2nc(Cl)c(C#N)c(Cl)c2Cl)c1	-11%	-25%	0%	50µM*	4%	12%
CCCCOc1ccc(/C=C/C(=O)Nc2ccc(C(N)=O)cc2)cc1	2%	-6%	-4%	-8%	79µM*	13%
COCCNC(=O)c1cc2cc3ccc(OC)cc3nc2o1	868%	1%	15%	71µM*	-2%	13%
COC(=O)[C@@H]1CC[C@H](C)[C@@H](c2ccc(C)cc2)N1C(=O)c1ccc(/C=N/O[C@@H](C)CN2CCCCc3nc(C)c(C)cc32)cc1	.	.	.	.	.	25µM*
COc1ccc(-c2cc(C(=O)N/N=C/c3ccc(OC)c(COCC(F)(F)C(F)F)c3)c3ccccc3n2)c(OC)c1	14%	3µM*	3%	14%	-17%	18%
CCCC(=O)N1CCCC1(C)C(=O)Nc1ccc(-n2cncn2)cc1 (stereo not drawn)	.	-4%	.	.	.	.
COc1ccc(C(=O)NCc2ccc3c(c2)OCO3)c(OC)c1	6%	27µM*	3%	7%[57.1 µM]	?	-12%
COc1cccc(CN2c3ccc(Br)cc3C(=O)CS2(=O)=O)c1	-2%	-7%	11%	2.2µM*	-7%	.
CCn1c(SCC(=O)N2CCCC2)nnc1-c1ccco1	6%	0%	11%	?	3%	8%
CCCCCCCCCCCCCCCCn1cc[n+](CC(C)=O)c1	-4%	-20%	-1%	10%	-5%	35µM*
O=C(Nc1nnc(SCCC2OCCO2)s1)C1CC(=O)N(c2ccc(F)cc2)C1 (stereo not drawn)	-1%	?	4%	-11%	?	-30%
CCc1nnc(NC(=O)c2ccc(-c3ccc(Cl)cc3)o2)s1	44%	-8%	9%	5%[57.1 µM]	2%	4%
O=C(O)CSc1nc2ccccc2[nH]1	-6%	27µM*	0%	0%	?	12%
CN(C)c1ccc(/C=C/c2cccc3cc4ccccc4nc23)cc1	-5%	.	.	?	.	.
Oc1ccc(/C=N/N2CCOCC2)c(O)c1O	8%[57.1 µM]	9.5µM*	5%	2%[57.1 µM]	?	10µM*
CCOC(=O)c1sc2nc(CSc3ccccc3)nc(N3CCC(C(N)=O)CC3)c2c1C	3%[57.1 µM]	-17%	-8%	20%[57.1 µM]	-28%	?
